Measurements from PMC5540273 (PLoS ONE, 2017).

System: T1, YSK4
T1 construct: gene MAP3K19
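Further: kd values determined as follow-up on hits from a single-replicate KINOMEscan panel screen.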

SMILES	Kd
Cc1cc(-c2ccc3c(c2)CC[C@@H](N[C@@H](C)c2ccccc2)C3)cnc1N.Cl [GW412617]	2400 nM
Cn1ccc2ncnc(Oc3ccc(NC(=O)Nc4ccccc4)cc3)c21	170 nM
O=C(O)COc1ncnc2cc(-c3ccc4[nH]ncc4c3)sc12	20 nM
NC(=O)c1nnc2ccccc2c1N	300 nM
O=C(Nc1ccccc1)Nc1cccc(Oc2ccc3nccn3n2)c1	270 nM
Cc1ccc(NC(=O)Nc2cccc(Cl)c2)cc1-c1ccc(C(=O)Nc2ccncc2)cc1 [GSK1398468]	61 nM
Nc1ncnc2[nH]c(-c3ccccc3)nc12 [AH5015]	270 nM
O=C(Nc1n[nH]c2nc(-c3nccs3)c(Br)cc12)C1CC1 [SB-742251]	210 nM
